# High-throughput results from PubChem.
# Many of the other results were omitted from the sample, so hits are more common in it than they were.
# IL1B secr inh: blocks inflammasome-driven IL-1 beta release. THP-1 LPS/ATP IL-1B secretion, AlphaLISA, 16 h; active compounds read low. activity change, % at 57.5 µM. actives 4.7% (n = 360,000). AID 743279; in the data active means activity change below about -50%; inconclusive means mostly about -30% to -49%
#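 THP-1 cells pretreated 1 hr with compounds (up to 57.5 uM final), then stimulated with LPS (250 ng/mL final) plus ATP (1.25 mM final); secreted IL-1B measured by AlphaLISA after 16 hr, decreased signal indicating inhibition.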
# DT40 TDP1 CPT: growth inhibition of DT40 Tdp1-/-;hTDP1 cells with camptothecin (screen for TDP1 inhibitors). chicken DT40 Tdp1-/-;hTDP1 cells + 20 nM CPT, ATP luminescence, 48 h. Potency, µM (highest dose often 46.2 µM), hits mostly inhibitors. actives 12% (n = 420,000). AID 686979; further: nearly all actives have a fitted effect of over 55% in size
#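 Chicken DT40 Tdp1-/- cells complemented with human TDP1, 400 cells/well, exposed to compounds plus 20 nM camptothecin for at least 48 h at 37 C; viability read as ATP content by CellTiter-Glo luminescence.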
# ALOX12 inh: inhibitors of human 12S-lipoxygenase ALOX12; AID 1671190; actives 1.1% (n = 580,000); purified 12hLO, xylenol orange hydroperoxide absorbance; Potency, µM (series often up to 108 µM), actives largely listed as inhibitors
# Target sequence (P18054 whole entry, looked up): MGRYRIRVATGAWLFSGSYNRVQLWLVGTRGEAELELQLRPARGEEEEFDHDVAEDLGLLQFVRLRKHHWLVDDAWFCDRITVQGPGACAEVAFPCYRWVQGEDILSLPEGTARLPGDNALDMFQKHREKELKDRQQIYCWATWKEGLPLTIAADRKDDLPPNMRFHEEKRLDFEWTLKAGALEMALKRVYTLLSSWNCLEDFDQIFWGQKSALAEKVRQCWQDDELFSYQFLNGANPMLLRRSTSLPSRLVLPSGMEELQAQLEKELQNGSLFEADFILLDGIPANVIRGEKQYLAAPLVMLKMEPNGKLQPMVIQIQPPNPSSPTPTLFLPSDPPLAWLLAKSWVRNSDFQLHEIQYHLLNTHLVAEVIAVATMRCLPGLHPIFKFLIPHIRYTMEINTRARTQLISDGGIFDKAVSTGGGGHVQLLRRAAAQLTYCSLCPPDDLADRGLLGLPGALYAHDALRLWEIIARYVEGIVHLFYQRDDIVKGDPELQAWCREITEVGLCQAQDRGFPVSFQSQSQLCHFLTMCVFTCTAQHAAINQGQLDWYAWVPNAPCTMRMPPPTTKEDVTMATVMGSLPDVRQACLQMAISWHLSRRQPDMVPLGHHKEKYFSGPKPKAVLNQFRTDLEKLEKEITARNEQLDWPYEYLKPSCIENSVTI
#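 Purified human 12hLO at 150 nM in 25 mM Hepes, 0.01% Triton X-100, pH 7.0, preincubated 15 min at room temperature with compound. Reaction started with 40 uM arachidonic acid, 30 min at room temperature. Hydroperoxide measured by Fe-xylenol orange, 573/405 nm absorbance ratio.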
# DT40 TDP1 no CPT: qHTS for Inhibitors of human tyrosyl-DNA phosphodiesterase 1 (TDP1): qHTS in cells in absence of CPT; DT40 Tdp1-/- hTDP1 cells, no CPT, ATP luminescence, 48 h; Potency, µM (highest dose often 46.2 µM), usual class: inhibitors; actives 15% (n = 420,000); AID 686978, 2013; further: nearly all actives have a fitted effect of over 55% in size
#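 Chicken DT40 Tdp1-/- cells complemented with human TDP1, screened without camptothecin (DMSO vehicle only), 400 cells/well. Compounds pin-transferred, cells incubated at 37 °C for at least 48 hr. Growth read as ATP-dependent luminescence (CellTiter-Glo, 30 min at RT).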
# HT1080 IDH1KD tx: toxicity to HT-1080 IDH1 knockdown cells (counter line); AID 686971; Potency, µM (titrated, usually from 46.1 µM), hits mostly cytotoxic; actives 2% (n = 360,000); HT-1080 IDH1 knockdown viability, ATP luminescence, 48 h
#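 Viability of IDH1-knockdown HT-1080 fibrosarcoma cells was assessed by CellTiter-Glo after 48 h at 37 °C with titrated compound; concentration-effect curves were classified by fit quality and response size.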
# HT1080NT lethal: kills 2HG-producing HT-1080-NT fibrosarcoma cells | HT-1080-NT fibrosarcoma viability, CellTiter-Glo ATP luminescence, 48 h | Potency, µM (highest dose often 46.1 µM), hits mostly cytotoxic | actives 1.6% (n = 360,000) | AID 686970;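 further: NT is the 2HG producing partner of a matched IDH1 knockdown line; nearly all actives have a fitted effect of over 55% in size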
#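 Luminescent CellTiter-Glo readout after 48 hours of compound exposure at 37 degrees C defined viability of HT-1080-NT cells. Activity was normalized to DMSO wells and cell-free media wells; concentration-response curves were fitted and assigned curve classes.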
# Numbers stand for hits; . = inactive; ? = inconclusive; / = not tested or not shown; ! = a repeat was not active; [ ] = another dose, or the depositor's remark. Unless noted, the call rests on the fitted dose curve; in most records, active means well fitted curve in the direction sought with a large enough effect; inconclusive means small, poorly fitted or top-dose-only effect, or another doubt; inactive means no such curve, though single readings can be large; an effect the other way counts as inactive or inconclusive.
SMILES,IL1B secr inh,DT40 TDP1 CPT,ALOX12 inh,DT40 TDP1 no CPT,HT1080 IDH1KD tx,HT1080NT lethal
CCCCCCCCCCOC(C)=O,/,/,.,/,/,/
CN(Cc1ccc(Br)cc1)CC(O)COc1cccc(Br)c1 (configuration not stated),-93.2,?,0.891µM,?,?,?
O=C(NC1CC1)c1ccc(NC(=O)c2cc(-c3ccco3)nc3ccccc23)cc1,/,/,10µM,/,/,/
Cc1ccccc1Nc1c2c(nc3ccccc13)CCCC2,/,/,.,/,/,/
CC(C)C(=O)N(C)N(C)C(=O)C(C)C,/,/,.,/,/,/
COc1cc2c(cc1OC)C(C)=NCC2,.,16µM,.,.,.,.
CCc1ccc(CNC(=O)c2c(C)oc3ncn(CC(C)C)c(=O)c23)cc1,/,?,?,16µM,/,/
O=C(Cn1ncc2ccccc2c1=O)Nc1cccc(F)c1,/,/,.,/,/,/
C=CCn1c(SCC(=O)O)nc2sc(CC)cc2c1=O,.,.,?,.,.,.
CC(=O)Nc1ccc(Nc2nc(-c3ccccc3)nc3ccccc23)cc1,?,18µM,.,23µM,.,.
C=CCc1ccccc1OCC(O)CN1CCN(Cc2ccc3c(c2)OCO3)CC1 (configuration not stated),.,16µM!,?,?,.,.
O=C(c1ccccn1)N1CCC2(CC1)NC(=O)N(Cc1cccc(Cl)c1)C2=O,/,/,.,/,/,/
O=C(Nc1cccc([N+](=O)[O-])c1)c1cc2ccccc2cc1O,?,4.1µM,?,2.6µM,3.7µM,3.7µM
CC(=O)c1ccc(N2CCN(C(=O)c3ccc(Cl)c(Cl)c3)CC2)c(F)c1,/,/,.,/,/,/
C=CCc1ccccc1OCCSc1nc(-c2ccc(C(C)(C)C)cc2)nc2cc(=O)[nH]n12,/,23µM,.,?,/,/
CCOCCCNC(=O)c1ccc(NC(=O)C23CC4CC(CC(C4)C2)C3)cc1,/,/,.,/,/,/
CC1CCN(C(=O)c2ccc(S(=O)(=O)N3CCCC3)cc2)CC1,.,.,.,.,.,.
COc1ccc(Nc2nc(-c3ccccc3)nc3ccccc23)cc1,-95,?,.,?,?,?
COc1cccc(CNC(=O)CSc2ccc(-c3sc(-c4ccccc4)nc3C)nn2)c1,/,?,.,18µM,/,/
Cc1ccc(-n2nnnc2-c2cnoc2-c2cccc(F)c2)cc1,.,26µM,?,?,.,.
CC(=O)N1c2ccc(S(=O)(=O)NCCC(=O)NC3CCCC(C)C3C)cc2CC1C (configuration not stated),-52,.,.,?,.,.
Cc1ccc2nc(SCC(=O)Nc3cccc(S(=O)(=O)N(C)C)c3)[nH]c2c1,.,?,.,16µM,.,.
CC1CCN(c2nc(SCC(=O)N3CCOCC3)c(C#N)c3c2CCCC3)CC1,/,/,.,/,/,/
Fc1cc(F)cc(-c2noc3ncnc(NCc4ccccc4)c23)c1,/,/,.,/,/,/
CCN(CC)c1nc(Nc2ccc([N+](=O)[O-])cc2)nc(N(CC)CC)n1,.,25.9µM,.,20.6µM,.,.
SMILES,IL1B secr inh,DT40 TDP1 CPT,ALOX12 inh,DT40 TDP1 no CPT,HT1080 IDH1KD tx,HT1080NT lethal
COc1cc2c(cc1OC)C(c1ccc(Cl)cc1)=NCC2,?,16µM,?,8.2µM,.,.
CCCCCn1c(CCC(=O)NCc2cccc(OC)c2)nc2c1c(=O)[nH]c(=O)n2CCCC,/,/,.,/,/,/
C=CCn1cccc(C(=O)Nc2ccc(C)cc2)c1=O,.,.,?,.,.,.
O=C(c1cc2ccccc2oc1=O)N1CCCc2ccccc21,/,/,.,/,/,/
Cc1ccc(CN2CCN(Cc3c[nH]c4ccccc34)CC2CCO)o1 (configuration not stated),.,7.31µM,.,?,.,.
Cc1ccc(NC(=O)CNc2ccc(OC(C)C)cc2)c(C)c1,.,?,.,?,.,.
COc1ccccc1NS(=O)(=O)c1cccc(C(=O)N/N=C/c2ccc([N+](=O)[O-])o2)c1,-91.7,3.66µM,.,2.91µM,?,?
C=CCn1c(-c2cc(-c3ccccc3)sc2N)n[nH]c1=S,.,.,.,?,.,.
COc1ccccc1CNC(=O)CCCCn1c(=O)c2ccccc2n(Cc2ccccc2F)c1=O,/,3.7µM,.,2.3µM,/,/
O=C(NC1CCN(c2cc(-c3cccs3)[nH]n2)CC1)c1cccc(Cl)c1,/,/,.,/,/,/
CC(C)OCCCNC(=S)NC1CCCC1,/,/,35µM,/,/,/
Cc1ccc([N+](=O)[O-])cc1NC(=O)c1ccc(-c2ccccc2)cc1,.,.,.,.,.,.
COc1ccc(Cl)cc1NC(=O)C(C)N1CCN(c2ccccn2)CC1 (configuration not stated),.,?,.,18.4µM,.,.
COc1ccc(Cl)cc1NC(=O)C1CCN(S(=O)(=O)c2ccc(F)cc2)CC1,/,?,.,18.4µM,/,/
O=C(c1cc(-c2ccccc2)on1)N1CCOCC1,/,/,.,/,/,/
COC[C@H]1CCCN1[C@@H]1[C@H](O)[C@H](CO)O[C@@H]1CNCc1cccc(Cl)c1,/,/,.,/,/,/
C#CC[N+](C)(C)CCCCCCCCCCCC,-87.6,1.3µM,.,0.651µM,11.6µM,10.3µM
Cc1cccc(CN2CCc3c(OCC(=O)NCc4ccco4)cccc3C2=O)c1,.,?,.,?,.,.
CCCCc1ccc(S(=O)(=O)NCCCN2CCCC2=O)cc1,.,?,.,13µM,.,.
CC(C)CNC(=O)NC(NC(=O)C1CCCCC1)(C(F)(F)F)C(F)(F)F,/,/,.,/,/,/
O=C(Nc1cccc(Cl)c1)Nc1nc(-c2ccc(Cl)cc2)cs1,.,11.6µM,.,16.4µM,.,.
CN(C)N1C(=O)CC(c2c(F)cccc2Cl)C2=C1CC(C)(C)CC2=O (configuration not stated),/,/,.,/,/,/
CN(C)S(=O)(=O)c1ccc2oc(SCCOc3ccc(F)cc3)nc2c1,/,/,.,/,/,/
CCOc1ccc(CCNCc2c(C(=O)O)n(Cc3ccc(C)cc3)c3cc(OC)ccc23)cc1,/,?,.,18µM,/,/
CCN(CC)S(=O)(=O)c1ccc(NC(=O)COc2ccc3c(C)cc(=O)oc3c2)cc1,/,/,.,/,/,/
COC(=O)[C@@]12CCCCN1[C@H](c1ccc(-c3ccc(C(C)=O)cc3)cc1)[C@H]1C(=O)N(C)C(=O)[C@H]12,.,12µM,.,15µM,.,.
Cc1cccc(Cn2c(CN3CCOCC3)nc3c2c(=O)[nH]c(=O)n3C)c1,/,/,.,/,/,/
NC(CCc1ccccc1)c1csc(NC(=O)Nc2cccc(Cl)c2)n1 (configuration not stated),-60.5,25.9µM,?,23.1µM,?,?
